# Measured values from PubChem BioAssay (NCI).
# Compounds without any hit were thinned out: in the full panel of roughly 83,000, 20% have a hit.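 Plates (96-well) were seeded with cells, treated with compound at one concentration, and incubated for 48 hours before percent growth was determined.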 Unmarked numbers belong to inactive results. Activity calls are given as the source filed them. Rule for the calls: active = growth percent below 10; inactive = the rest.
# Columns and labels:
# Experiment in all cases: NCI-60 one-dose screen, 48 h (100 = growth as untreated, 0 = no growth, -100 = all killed)
# Conditions in all cases: 10 µM unless noted
# SK-MEL-2 melanoma = tested on: SK-MEL-2 melanoma
# EKVX NSCLC = tested on: EKVX NSCLC
# SN12C renal = tested on: SN12C renal
# UO-31 renal = tested on: UO-31 renal
# TK-10 renal = tested on: TK-10 renal
# ACHN renal = tested on: ACHN renal
# CAKI-1 renal = tested on: CAKI-1 renal
# CCRF-CEM leukemia = tested on: CCRF-CEM leukemia
# MOLT-4 leukemia = tested on: MOLT-4 leukemia
# SR leukemia = tested on: SR leukemia
# RPMI-8226 leukemia = tested on: RPMI-8226 leukemia
# OVCAR-8 ovarian = tested on: OVCAR-8 ovarian
# OVCAR-5 ovarian = tested on: OVCAR-5 ovarian
# OVCAR-4 ovarian = tested on: OVCAR-4 ovarian
# SK-OV-3 ovarian = tested on: SK-OV-3 ovarian
# IGROV1 ovarian = tested on: IGROV1 ovarian
# OVCAR-3 ovarian = tested on: OVCAR-3 ovarian
# HS 578T breast = tested on: HS 578T breast
# NCI/ADR-RES ovarian = tested on: NCI/ADR-RES ovarian
# A498 renal = tested on: A498 renal
SMILES,growth (SK-MEL-2 melanoma),growth (EKVX NSCLC),growth (SN12C renal),growth (UO-31 renal),growth (TK-10 renal),growth (ACHN renal),growth (CAKI-1 renal),growth (CCRF-CEM leukemia),growth (MOLT-4 leukemia),growth (SR leukemia),growth (RPMI-8226 leukemia),growth (OVCAR-8 ovarian),growth (OVCAR-5 ovarian),growth (OVCAR-4 ovarian),growth (SK-OV-3 ovarian),growth (IGROV1 ovarian),growth (OVCAR-3 ovarian),growth (HS 578T breast),growth (NCI/ADR-RES ovarian),growth (A498 renal)
CCOC(=O)c1c(C)oc2ncnc(N3CCN(C(=O)COc4ccc(SC)cc4)CC3)c12,95.4%,88.1%,94.9%,74.4%,103%,93.5%,82.7%,91.5%,88.6%,84.3%,81.6%,87.6%,98.2%,75%,86.1%,90.4%,100%,81.7%,85.7%,–
C=C(C)[C@@H]1CC[C@]2(C(N)=O)CC[C@]3(C)[C@H](CC[C@@H]4[C@@]5(C)C/C(=C/c6ccco6)C(=O)C(C)(C)[C@@H]5CC[C@]43C)[C@@H]12,99.5%,89.8%,96.1%,84.4%,105%,84.4%,59%,93.4%,–,–,84.6%,93.8%,101%,95.8%,102%,101%,105%,–,96.6%,104%
COc1cccc(-c2nc3sccn3c2-c2ccnc(NCCCNS(=O)(=O)c3c(Cl)cccc3Cl)c2)c1,67.5%,58.7%,60.9%,32.4%,100%,49.9%,44.1%,31.9%,–,–,4.47% (active),51.5%,85.6%,56.7%,90.4%,72.1%,69.8%,–,29.9%,71.3%
COC(=O)c1ccc(NC(=O)c2ccc(-c3cccc([N+](=O)[O-])c3)o2)cc1,98.4%,79%,97.3%,72.9%,111%,94.6%,88%,107%,–,114%,102%,103%,109%,92.7%,98.1%,91.6%,101%,92.2%,99%,105%
O=C1/C(=C/c2ccc3c(c2)OCO3)SC(=S)N1CCc1ccc(O)cc1,100%,98.8%,92.1%,58.8%,81.3%,97.2%,81%,56.7%,–,101%,89.8%,101%,111%,82.9%,104%,75.9%,101%,96.7%,97.4%,111%
Cc1oc(-c2ccc(Cl)cc2Cl)cc1C(=O)Nc1nccs1,102%,70.7%,78.3%,82%,103%,62.5%,78.1%,89%,–,–,98.4%,80%,83.1%,7.78% (active),89.8%,81.6%,101%,77.1%,89.6%,102%
O=C1/C(=C/c2cn(-c3ccccc3)nc2-c2ccccc2)SC(=S)N1CCc1ccccc1,108%,96.6%,98.6%,88.5%,106%,104%,85.2%,102%,–,–,102%,105%,107%,103%,109%,108%,107%,–,107%,95.7%
CCN(CC)c1ccc(/C=N\NC(=O)/C=C/C=C/c2ccc3c(c2)OCO3)c(O)c1,65.7%,52.2%,54.1%,25%,37.8%,25.6%,29.3%,21.7%,18.3%,17.6%,53.6%,32.9%,60.9%,15.3%,39.5%,38.2%,4.95% (active),68.1%,17.6%,–
CC1=CC(C)(C)Nc2ccc(Cc3ccc4c(c3)C(C)=CC(C)(C)N4)cc21,90.6%,81.4%,97.1%,77.8%,112%,93.8%,73.6%,–,82.9%,118%,–,96.9%,89.7%,72.2%,105%,92.7%,97.4%,103%,100%,109%
COc1cc(/C=C/C(=O)Nc2cccnc2Nc2ccc(F)cc2)cc(OC)c1OC,68.4%,92.5%,109%,89.2%,103%,102%,88.6%,85%,87.5%,82.5%,69.1%,81.7%,105%,93%,107%,139%,113%,99.4%,101%,–
Nc1n[nH]c2ccc([C@@H]3Nc4ccc5cn[nH]c5c4[C@H]4C5CCC(C5)[C@@H]34)cc12 (stereo partly specified),55.5%,48.7%,43.9%,38.9%,74.3%,39.2%,33.2%,15.6%,20.8%,14.3%,40.3%,35.5%,40.3%,35.2%,37.7%,22.1%,-5.18% (active),21.2%,20.7%,–
O=C(COc1ccc(/C=C2\COc3ccccc3C2=O)cc1)Nc1nccs1,72.8%,102%,114%,73.2%,88.7%,94.1%,103%,7.16% (active),22.5%,-2.82% (active),-0.182% (active),85%,93%,92.9%,127%,3.63% (active),95.8%,-38.3% (active),86.1%,–
COc1cc2nnc3c4cccnc4[nH]c3c2cc1OC,80.1%,73.1%,33%,-52.8% (active),42.9%,-36.7% (active),-14.7% (active),-37.5% (active),–,–,–,-15.2% (active),75%,29.8%,81.7%,–,30.5%,58.5%,23.4%,106%
O=C1/C(=C/c2ccccc2)SC(=S)N1CCc1ccc(O)cc1,101%,91.9%,91.3%,65%,99.9%,93.9%,73.3%,74.2%,–,93.7%,95.5%,96.3%,103%,76.4%,85%,82.3%,97.4%,76.9%,99.3%,92.1%
Cn1nc(N)c2cc([C@@H]3Nc4ccc5[nH]ncc5c4[C@H]4C5CCC(C5)[C@@H]34)ccc21 (stereo partly specified),46.6%,47.1%,50.7%,40.6%,80.4%,39.6%,40.9%,16.7%,20.1%,14.7%,–,38.2%,35.1%,41.4%,41.7%,27.3%,-16.2% (active),20.6%,3.15% (active),–
COC(=O)[C@@H]1CCCN1C(=O)[C@@H]1CCCN1C(=O)[C@H](Cc1ccccc1)NC(=S)Nc1cc(C(F)(F)F)cc(C(F)(F)F)c1,-21.9% (active),75.7%,95%,75.5%,85.1%,72.2%,72.3%,53.4%,50.1%,80.9%,–,41.6%,88.4%,77.9%,98.1%,108%,24.6%,83.7%,67.4%,–
